# Laboratory results from PubChem BioAssay AID463173 (ICCB-Longwood Screening Facility, Harvard Medical School, 2010).
# Out of some 52,000 compounds screened, about 4,300 (8.3%) were called active. The list comes from a sample in which actives are over-represented; it also holds similar structures and randomly drawn compounds. Unmarked numbers belong to inactive results. Cut-off read from the data, not from the text of the source: active = survival mostly below about 52% (no sharp cut-off); inactive = mostly above about 56%.
# System: DeltatarO mutant
# Test: S. aureus survival, RN4220 and DeltatarO strains – OD600, teichoic acid synthesis inhibitors, primary screen (AID 463173)
# Conditions: S. aureus RN4220 wild type/DeltatarO growth, OD600, 18 h, stronger effect = lower value, screened at 18.75 µg/mL (by protocol)
row,SMILES,survival
1,C/C(=N\N=C1/NC(=O)C(CC(=O)O)S1)c1ccc(C)o1 (configuration not stated),101%
2,CCOc1ccc(-c2cc(C(=O)NCCc3ccc(Cl)cc3)c3ccccc3n2)cc1,81%
3,Cc1ccc(NC(=O)Cn2c(=O)n(CC(=O)NCCc3ccccc3)c(=O)c3ccccc32)cc1,89%
4,CCCCn1c(SCC(=O)NCc2ccc(C)cc2)nc2c(sc3ccccc32)c1=O,89%
5,Cc1ccc(C)c(N2CCN(S(=O)(=O)c3c(C)nc4sccn4c3=O)CC2)c1,92%
6,CCC(C(=O)N1CCN(c2ccccn2)CC1)c1ccccc1 (configuration not stated),75%
7,CCOc1ccc(-n2c(SCC(=O)NCC3CCCO3)nc3c([nH]c4ccccc43)c2=O)cc1 (configuration not stated),74%
8,CCc1oc(C(=O)O)cc1CN,97%
9,COc1ccc(C)cc1NC(=O)N(C(C)C)C1CCN(C(C)=O)CC1,75%
10,CCOc1ccc(S(=O)(=O)N(CC(=O)N2CCCCC2)c2ccccc2)cc1,60%
11,COc1ccc(OC)c(CNC(=O)Cn2ncc3c([nH]c4ccc(C)cc43)c2=O)c1,92%
12,CCN(C(=O)c1cc2c(s1)-c1ccccc1OC2)c1cccc(C(F)(F)F)c1,-1% (active)
13,Cc1nn(CC(=O)NCc2ccco2)c(=O)c2nn(-c3ccccc3)c(C)c12,92%
14,COC(=O)c1ccc(NCC(=O)c2ccccc2)cc1,64% (active)
15,CC(=O)c1ccc(NC(=O)CSc2ccc3nnc(CCNS(=O)(=O)c4ccc(C)cc4)n3n2)cc1,67%
16,CCOc1cc(S(=O)(=O)NCCc2c(C)[nH]c3ccc(C)cc23)ccc1Br,92%
17,CCOC(=O)c1sc2ccccc2c1S(=O)(=O)N1CCN(c2cc(C)ccc2C)CC1,100%
18,Cc1cc(C)nc(SCC(=O)Nc2ccc(N3CCOCC3)cc2)n1,82%
19,COC(=O)c1ccc(NC(=O)CN(C)S(=O)(=O)c2ccc3c(c2)CCCC(=O)N3)cc1,79%
20,COC(=O)c1c(NC(=O)CCCOc2ccccc2C)sc2c1CCC2,4% (active)
21,Cc1cccc(NC(=O)CSc2ccc(-c3ccccn3)nn2)c1,103%
22,CC(=O)c1ccc(NC(=O)c2cc(S(=O)(=O)N3CCOCC3)ccc2C)cc1,49% (active)

row,SMILES,survival
1,CC(C)(C)NC(=O)c1oc2ccccc2c1NC(=O)c1ccc(F)cc1,71%
2,Cc1ccc(-n2ncc(C(=O)NCCN3CCc4ccccc4C3)c2C2CCN(C(=O)OC(C)(C)C)CC2)cc1C,99%
3,COc1ccc2oc(=O)c(C(=O)Nc3cccc(C(=O)O)c3)cc2c1,50% (active)
4,COc1cccc(N2CCN(C(=O)c3cnc4c(-c5ccc(F)cc5)c(C)nn4c3C)CC2)c1,-5% (active)
5,COc1cc(/C=C(\C#N)C(=O)Nc2ccc(C)cc2)ccc1OCc1cc(=O)n2nc(C)sc2n1,78%
6,Cc1ccc(CCNC(=O)c2cc3cc4cc(C)ccc4nc3s2)cc1,46% (active)
7,COc1ccccc1C(=O)NCCn1cc(SCc2ccc(C)cc2)c2ccccc21,22% (active)
8,COc1ccc(OCC(=O)Nc2ccc(N3CCN(S(C)(=O)=O)CC3)cc2)cc1,97%
9,Cc1ccc(NC(=O)CSc2nc3c(sc4ccccc43)c(=O)n2CCCC(=O)NC2CCCC2)cc1C,87%
10,O=C(O)CCn1cnc2sc3c(c2c1=O)CCCC3,105%
11,Cc1cc(C)c(NC(=O)CN(c2ccccc2)S(=O)(=O)N(C)C)c(C)c1,66%
12,CC1=C(C(=O)Nc2cc(C)ccc2C)C2(CCCCCC2)OC1=O,89%
13,O=C1CN(C(=O)C2CCCCC2)C(c2ccccc2)c2cc(F)ccc2N1 (configuration not stated),70%
14,Cc1cc(C)cc(NC(=O)c2cnn(-c3ccc(C)c(C)c3)c2C2CCNCC2)c1,78%
15,Cc1cc(C)n(-c2nc3ccccc3nc2Nc2cc(C(=O)O)ccc2C)n1,42% (active)
16,Cc1ccc(C)c(NC(=O)CN2C(=O)c3cccnc3Oc3ccc(C)cc32)c1,80%
17,COc1ccccc1C(=O)Oc1c(Sc2ccccc2)c(C)nn1-c1ccccc1,62%
18,COc1ccc2oc(=O)c(C(=O)N3CCN(c4ccc(C)cc4)CC3)cc2c1,91%
19,COc1cccc(CN(C(=O)c2oc3ccc(Br)cc3c2C)C2CCS(=O)(=O)C2)c1 (configuration not stated),40% (active)
20,COc1ccc(CCNc2oc(COc3cccc(C)c3)nc2C#N)cc1OC,95%
21,Cc1ccc(-c2nc(S(=O)(=O)c3ccccc3)c(SCC(=O)NC3CCCCC3)o2)cc1,43% (active)
22,CC(C)N(C(=O)CSc1nnc(CSc2ncccn2)n1C)C(C)C,58%

row,SMILES,survival
1,CCOC(=O)c1c(C)[nH]c(CCC(=O)NCc2ccc(F)cc2)c1C,89%
2,CCc1c(C)sc(NC(=O)C2c3ccccc3Oc3ccccc32)c1C(=O)OC(C)C,41% (active)
3,COc1ccc(NC(=O)Cn2c(=O)oc3cc(S(=O)(=O)N4CCCCC4C)ccc32)cc1 (configuration not stated),47% (active)
4,COc1cc(OC)c(C2C(C(=O)Nc3ccccc3)=C(C)Nc3ncnn32)cc1OC (configuration not stated),72%
5,NCCS(=O)(=O)N1CCCC1,88%
6,COc1ccc(C2NC(=O)NC(C)=C2C(=O)Nc2ccccc2)cc1OC (configuration not stated),116%
7,O=C(Nc1ccc(Br)cc1)Nc1nc2c(s1)CCCCCC2,83%
8,COc1ccc(NC(=O)c2cc(C)nc3c2c(C)nn3-c2ccc(C)cc2)cc1OC,94%
9,COc1ccc(NC(=O)CSc2nc3ccccc3nc2N2CCC(C)CC2)cc1,45%
10,CCC1Oc2ccccc2N(CC(=O)NCc2ccccc2)C1=O (configuration not stated),-1% (active)
11,COc1cc(NC(=O)c2ncn(-c3ccccc3)n2)cc(OC)c1,63%
12,CCOC(=O)c1cnc(SC)nc1Nc1ccccc1,84%
13,CCOC(=O)c1cc(NC(=O)c2ccc(C)cc2)c(=O)n2c1oc1ccc(Cl)cc12,55%
14,COC(=O)c1ccc(CSc2nc3c([nH]c4ccccc43)c(=O)n2-c2cccc(Cl)c2)o1,79%
15,CCN(CC)c1cc(C)c2cc(NC(=O)c3cccc(OC)c3OC)ccc2n1,95%
16,CCOC(=O)c1cnc2c(ccc3ccccc32)c1Nc1cccc(Cl)c1,14% (active)
17,CCOc1ccccc1NC(=O)c1cc2cc3cc(C)ccc3nc2s1,91%
18,Cc1nn(C)c2c1c(C(F)(F)F)cc(=O)n2C(C)C(=O)NCCc1ccc(Cl)cc1 (configuration not stated),81%
19,Cc1cccc(NC(=O)c2cnc3sc(N4CCCC4)nn3c2=O)c1C,73%
20,Cc1cc(-c2ccc(S(=O)(=O)Nc3cccc(Cl)c3C)cc2)on1,94%
21,CCOC(=O)c1[nH]c2ccccc2c1NC(=O)c1ccc(OCC)cc1,75%
22,COc1ccccc1NC(=O)CSc1nnc(NC(=O)Nc2ccc(C)cc2)s1,58%

row,SMILES,survival
1,CCN(C(=O)c1nn(-c2ccc(OC)c(Cl)c2)c(=O)c2c1c1ccccc1n2C)c1cccc(C(F)(F)F)c1,75%
2,COc1ccc(NC(=O)c2oc3c(c2C)-c2nn(Cc4ccccc4Cl)cc2CC3)cc1OC,53% (active)
3,Cc1cc2cc(CN(CC3COCCO3)S(=O)(=O)c3ccc(F)cc3)c(=O)[nH]c2cc1C (configuration not stated),103%
4,Cc1ccc(Nc2c(C(C)C)c(C)c(C#N)c3nc4ccccc4n23)cc1,62%
5,COc1ccc(NC(=O)CCNS(=O)(=O)c2cccc3nonc23)c(OC)c1,50% (active)
6,CCCCn1c(=O)nc2n(-c3ccc(F)cc3)c3ccccc3cc-2c1=O,41% (active)
7,Cc1cccc(Cn2nnc3c(=O)[nH]c(C4CCN(C(=O)c5ccccc5F)CC4)nc32)c1,46%
8,COc1cccc(CNC(=O)c2nn(C)c3c2CS(=O)(=O)c2ccccc2-3)c1,74%
9,Cc1ccc(C)c(Oc2nc3c(c(=O)n(C)c(=O)n3C)n2Cc2ccccc2)c1,32% (active)
10,O=C(Nc1cccc(C(F)(F)F)c1)c1ccc(F)c(S(=O)(=O)N2CCc3ccccc3C2)c1,91%
11,COc1ccc(NC(=O)CN(C)S(=O)(=O)c2ccc3nc(C)sc3c2)cc1Cl,82%
12,COc1cccc(NC(=O)c2sc3nc(C)c(C(=O)Nc4ccc(C)cc4C)c(-c4cccs4)c3c2N)c1,122%
13,O=C(Nc1ccccc1O)c1csc2c1CCCC2,80%
14,Cc1ccccc1OCCSc1nnc(-c2cccs2)o1,106%
15,COC(=O)c1c(NC(=O)C(C)Oc2ccc(Cl)cc2Cl)sc2c1CCCC2 (configuration not stated),46%
16,O=C(c1ccc2c(c1)N(Cc1ccccc1F)C(=O)c1ccccc1S2(=O)=O)N1CCC(Cc2ccccc2)CC1,71%
17,CCOc1ccc(NC(=O)C(C)n2c(=O)cc(C)c3c(C)nn(-c4ccccc4)c32)cc1 (configuration not stated),83%
18,Cc1coc2cc3oc(=O)c(CCC(=O)NCc4ccc(Cl)cc4)c(C)c3cc12,69%
19,COc1ccc(-c2noc(CN(C(=O)C(C)Oc3ccc(C)cc3)C(C)C)n2)cc1 (configuration not stated),63%
20,CCCCOc1ccc(C(=O)N(Cc2nc(-c3ccc(Cl)cc3)no2)C(C)C)cc1,59%
21,CCOC(=O)N1CCN(Cc2nc3cc(NC(=O)CC)ccc3n2C(C)C)CC1,100%
